Sampled rows, rich in hits. Any-hit rate of the full collection: about 21%.
Pf growth 96h: inhibits malaria parasite growth, 96 h | P. falciparum luciferase reporter growth, 96 h | Potency, µM (titrated, usually from 28.7 µM), most hits filed as inhibitors | 320,000 tested, 6.9% active
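Two-generation exposure (96 h) targets delayed-death phenotype. Reporter parasites carrying integrated firefly luciferase, in red cells at 2% hematocrit and 0.05% parasitemia final, kept at 37 C, 5% CO2; luminescence loss indicates inhibition.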
Pf growth 48h: inhibits P. falciparum growth in the first generation, 48 h | 310,000 tested, 5.9% active | Potency, µM (highest dose often 28.7 µM), actives largely listed as inhibitors | P. falciparum luciferase growth in erythrocytes, 48 h | AID 504832
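Cell-based growth assay: transgenic P. falciparum expressing firefly luciferase, cultured in red cells within RPMI 1640 containing 0.5% w/v Albumax, 24 mM bicarbonate and gentamycin. A drop in luciferase activity indicates inhibition.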
CHX counter: counter-screen hit for Shiga toxin inhibitors, cycloheximide | cell reporter, cycloheximide protein synthesis inhibition counterscreen | max response, % | 300,000 tested, 12% active | AID 2314; in the data active = max response mostly above about 13%, no sharp cut-off; inactive = mostly below about 14%; note: read at 38.3 µM for the half of the compounds with a filed dose
SARS PLP yeast: SARS-CoV PLP inhibition in yeast; S. cerevisiae expressing SARS-CoV PLpro, growth rescue; Potency, µM (highest dose often 32.9 µM), hits mostly activators; 330,000 tested, 0.19% active; calls by dose curve; note: nearly all actives have a fitted effect of over 55% in size
NS1 inh: blocks influenza NS1 protein function. Potency, µM (top dose mostly 46.1 µM). 270,000 tested, 0.4% active; calls by dose curve; note: actives are rising curves; nearly all actives have a fitted effect of over 50% in size
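Compounds were scored for reversing the slow growth caused by influenza A NS1 in S. cerevisiae, measured by optical density at 600 nm. Assay medium contained 2% galactose at pH 6.0; NS1-free yeast of the same strain were the positive control.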
Shiga toxin inh: inhibitors of Shiga toxin in Vero cells; Vero cells, Shiga toxin protein synthesis inhibition reporter; inhibition, % at 38.7 µM; AID 2315; 290,000 tested, 9.2% active; in the data active = inhibition mostly above about 28%, no sharp cut-off; inactive = mostly below about 43%
Numbers stand for hits; i = inactive; ? = inconclusive; nt = not tested or not shown; [ ] = another dose, or the depositor's remark. Unless noted, calls come from the whole dose curve; as a rule, active = well fitted inhibition curve with a large enough effect; inconclusive = small, poorly fitted or top-dose-only effect, or another doubt; inactive = no such curve, though single readings can be large or run the other way.

SMILES	Pf growth 96h	Pf growth 48h	CHX counter	SARS PLP yeast	NS1 inh	Shiga toxin inh
CCOc1ccccc1C(=O)NC1CCN(Cc2nnnn2C2CCCC2)CC1	13µM	?	i	i	i	i
CNC(=S)/N=C/NOCc1ccc(Cl)cc1Cl	15µM	?	i	i	nt	i
CCCCn1c(CCC(=O)O)nc2cc(S(=O)(=O)N(C)C)ccc21	?	?	i	i	nt	i
Cc1ccc(CNC(=O)c2cc3c(-c4ccc(Cl)cc4)nn(C)c3s2)o1	?	nt	i	i	i	i
Fc1ccccc1/C=N/N1CCN(Cc2ccccc2Cl)CC1	i	i	19	i	i	nt
Cc1cc(C)n(-c2ccc(NC(=O)C3CCCCN3C(=O)c3cc(C)oc3C)cc2)n1 (configuration not stated)	?	i	i	i	i	i
Cc1ccc(NC(=O)CN(C)C(=O)c2ccc(NS(=O)(=O)c3ccc4[nH]c(=O)[nH]c4c3)cc2)cc1	i	?	nt	i	nt	nt
COC(=O)c1sc(-c2ccc(Cl)cc2)cc1NC(=O)COCC(=O)O	i	2.1µM	i	i	i	i
COc1ccc(/C=N/NC(=O)c2ccccc2)cc1CN1CCN(c2ccc(F)cc2)CC1	i	i	12.4	i	i	i
COc1ccc(-c2cc(C)nc3c(-c4ccccc4)cnn23)cc1	i	i	41	i	i	90
COC(=O)C1Cc2c([nH]c3ccccc23)C2(CCN(Cc3ccccc3)CC2)N1 (configuration not stated)	?	i[0.00184 µM]	i	i	i	i
Nc1nnc(SCc2coc(-c3ccc(Cl)cc3)n2)s1	nt	i	39	i	i	64
CC(C)c1ccc(N(C(=O)CNC(=O)c2ccco2)C(C(=O)NC2CCCC2)c2cccnc2)cc1 (configuration not stated)	i	?	i	i	i	i
COc1ccccc1Nc1nc(N)nc(-c2oc3ccccc3c2C)n1	i	nt	i	i	i	i
NC(N)=NCCC[C@H](N)C(=O)NCC(=O)N[C@@H](CC(=O)O)C(=O)N[C@@H](CO)C(=O)O	nt	nt	i	nt	nt	i
Cc1ccc(C)c(NC(=O)CCc2nnc3ccc(N4CCCCC4)nn23)c1	?	i	i	i	i	i
COc1nc(Nc2ccc(C(C)=O)cc2)nc(OC)n1	i	14.7µM	18.0	i	i	52.8
O=C(Nc1ccsc1C(=O)O)c1ccc(Cl)cc1	i	nt	27	i	i	85
O=C(NCc1cccnc1)c1cccc(OC2CCN(Cc3ccc(CO)o3)CC2)c1	i	i	i	i	i	i
CC(=O)Nc1ccc(N=Cc2c(O)c3ccccc3oc2=O)cc1	i	i	i	i	i	i
COc1ccc(/C=N/NC(=O)c2cccnc2)cc1COc1ccc([N+](=O)[O-])c(C)c1	i	i	i	i	i	i
CC(=O)c1cccc(NC(=O)c2cc(-c3ccco3)nc3ccccc23)c1	i	i	i	i	i	33.0
COc1ccccc1Cn1nnc2c(=O)[nH]c(C3CCN(C(=O)c4ccccc4Cl)CC3)nc21	i	9.28µM	i	i	i	i
N#Cc1ccc(CSc2nnc(COc3ccccc3)n2-c2ccccc2)cc1	?	nt	i	i	i	i
c1ccc(Nc2nc(-c3ccccc3)ns2)cc1	i	i	52	i	i	82
SMILES	Pf growth 96h	Pf growth 48h	CHX counter	SARS PLP yeast	NS1 inh	Shiga toxin inh
COC(=O)[C@@]12CCCN1[C@H](c1ccc(-c3ccccc3)cc1)[C@H]1C(=O)N(C)C(=O)[C@H]12	?	10µM	nt	i	nt	nt
O=C(CCNC(=O)c1ccccc1Cl)Nc1nc(-c2ccc3ccccc3c2)cs1	?	?	i	i	?	i
Cc1cc(N)n(Cc2ccc(Cl)cc2)n1	i	i	i	i	i	i
COc1ccccc1C(CNC(=O)C1COc2ccccc2O1)N1CCCC1 (configuration not stated)	?	?	nt	i	nt	nt
COc1ccc(-c2noc(-c3cccc(Cl)c3)n2)cc1OC	i	i	i	i	i	i
Cc1sc2ncnc(SCC(=O)c3ccc(O)cc3O)c2c1C	i	?	i	i	i	i
N/C(=N/O)c1ccccc1N1CCC(Cc2ccccc2)CC1	?	i	i	i	nt	i
COc1ccc(NC(=O)Nc2cnccn2)cc1	i	i	35.7	i	i	48.0
O=C1CC(c2ccccc2)CC(O)=C1C=Nc1ccccc1O (configuration not stated)	i	?	23.2	i	i	i
CCCCn1c(=O)n(CC(O)c2ccccc2)c(=O)c2c1ncn2C1CCCC1 (configuration not stated)	?	2.9µM	i	i	?	i
CC(/C=C1\SC(=O)N(CCCC(=O)O)C1=O)=C\c1ccccc1	5.9µM	?	i	i	i	i
NS(=O)(=O)c1ccc(N/N=C/c2ccc3c(c2)OCO3)c([N+](=O)[O-])c1	i	i	i	i	i	i
CCOc1ccc(NC(=O)CN2CCCC2c2cccs2)cc1S(=O)(=O)N1CCCCC1 (configuration not stated)	?	11.7µM	nt	i	nt	nt
CCCCOc1ccc(Nc2nc(C)cc(C)c2C#N)cc1	10µM	i	i	i	i	i
O=C(NCCCn1cccn1)C1CCC(=O)N(Cc2cccc(C(F)(F)F)c2)C1 (configuration not stated)	i	i	i	i	i	i
COc1ccc(-c2cn(-c3ccc(C)c(Cl)c3)c(=S)[nH]2)cc1OC	i	10.4µM	i	i	i	i
Nc1cccc(-c2cn3cc(C(F)(F)F)cc(Cl)c3n2)c1	i	i	36.4	i	i	64.0
CC12CCC=CC1C(c1ccc3ccccc3c1C=Cc1ccccc1)N(Cc1ccccc1)C2=O (configuration not stated)	nt	nt	i	nt	nt	i
Cc1ccc(/C(N)=N/OC(=O)c2cccs2)cc1	i	i	39	i	i	37
CCC(CC)C(=O)Nc1cccc(C(=O)c2ccccc2)c1	?	nt	i	i	i	i
Cc1cc(C)c2c(N)c(C(=O)Nc3ccccc3Br)sc2n1	?	i	24	i	i	39
O=C(CSCc1ccccc1)N=Nc1c(O)[nH]c2ccccc12	i	i	27	i	i	i
Oc1cccc(NC(=S)Nc2ccc(SC(F)F)cc2)c1	i	i	21.3	i	i	i
COc1cc(OC)c2c(=O)cc(-c3ccccc3)oc2c1	i	i	38	i	i	109
Cn1nc([N+](=O)[O-])nc1S(C)(=O)=O	4.65µM	i	31.0	i	nt	i
CCOc1ccc(NC(=O)c2ccc(NC(=O)COC(=O)Cc3ccccc3)cc2)cc1	i	i	40	i	i	50
N#CC1=C(N)N(c2ncn[nH]2)C2=C(C(=O)CCC2)C1c1ccc(F)cc1 (configuration not stated)	i	i	i	i	i	i
CCOC(=O)NC(=O)C(=CNc1ccc(C)cc1)C(=O)NC(=O)OCC	i	i	i	i	i	i
N=C1/C(=C/c2ccc(OCc3ccccc3)cc2)C(=O)N=C2SC(CC(=O)N3CCOCC3)=NN12	i	i	15	i	i	i
Cc1occc1C(=O)NCCCCc1ccccc1	?	nt	23.4	i	i	54.8

Screening data from PubChem.
